{"source": "the supplement of paper PMC9262897", "about": "“Low-cost anti-mycobacterial drug discovery using engineered E. coli” (Nature Communications, 2022)", "note": "Structures can show the parent of a compound that is named as a salt. ± gives the standard deviation of the averaged measurements."}
{"test_system": "E. coli TESEC Mtb DapB", "experiment": "growth (OD600 after 10 h); higher = more growth (less inhibition)", "conditions": "arabinose induction (level): High; compound 0.1 mM; raw OD600 reference: median of DMSO wells […], cell-free background 0.041", "protocol": "(§1)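 TESEC E. coli strains in which the native enzyme is deleted and replaced by arabinose-inducible Mtb Asd, DapB, CysH or TrpD, each grown in its selective medium. Strains were screened against the Prestwick library at 0.1 mM and 1% DMSO in 384-well format at low and high arabinose induction. Growth is read as OD600 after 10 h in triplicate.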"}
{"smiles": "O=C1c2c(O)ccc(O)c2C(=O)c2c(NCCNCCO)ccc(NCCNCCO)c21", "note": "[Mitoxantrone dihydrochloride]", "growth": "0.348 ± 0.0055"}
{"smiles": "C[C@]12C=CC(=O)C=C1CC[C@@H]1[C@@H]2[C@@H](O)C[C@@]2(C)[C@H]1CC[C@]2(O)C(=O)CO", "note": "[Prednisolone]", "growth": "0.179 ± 0.015"}
{"smiles": "Cc1cc(N)c2ccccc2[n+]1CCCCCCCCCC[n+]1c(C)cc(N)c2ccccc21", "note": "[Dequalinium dichloride]", "growth": "0.0601 ± 0.004"}
{"smiles": "CCCCOC(=O)c1ccc(O)cc1", "note": "[Butylparaben]", "growth": "0.175 ± 0.011"}
{"smiles": "Nc1nc(/C(=C/CC(=O)O)C(=O)N[C@@H]2C(=O)N3C(C(=O)O)=CCS[C@H]23)cs1", "note": "[Ceftibuten]", "growth": "0.188 ± 0.021"}
{"smiles": "C#CCN[C@@H]1CCc2ccccc21", "note": "[Rasagiline]", "growth": "0.186 ± 0.0077"}
{"smiles": "CC(=O)Oc1ccccc1C(=O)Nc1ncc([N+](=O)[O-])s1", "note": "[Nitazoxanide]", "growth": "0.0545 ± 0.0006"}
{"smiles": "CC(C)NC[C@@H](O)COc1cccc2ccccc12", "note": "[(R)-Propranolol hydrochloride]", "growth": "0.193 ± 0.01"}
{"smiles": "Nc1ccc(C(=O)O)c(O)c1", "note": "[4-aminosalicylic acid]", "growth": "0.199 ± 0.025"}
{"smiles": "Nc1ccc(S(=O)(=O)Nc2ccnn2-c2ccccc2)cc1", "note": "[Sulfaphenazole]", "growth": "0.163 ± 0.016"}
{"smiles": "N[C@@H](C(=O)N[C@@H]1C(=O)N2C(C(=O)O)=C(Cl)CS[C@H]12)c1ccccc1", "note": "[Cefaclor hydrate]", "growth": "0.201 ± 0.0068"}
{"smiles": "CCN(CC)C(C)CN1c2ccccc2Sc2ccccc21", "note": "(stereo not given) [Ethopropazine hydrochloride]", "growth": "0.2149 ± 0.0019"}
{"smiles": "CC(C)NC[C@@H](O)COc1ccc(CC(N)=O)cc1", "note": "[(R)-(+)-Atenolol]", "growth": "0.243 ± 0.059"}
{"smiles": "C[N+]1(C)CCC(=C(c2ccccc2)c2ccccc2)CC1", "note": "[Diphemanil methylsulfate]", "growth": "0.187 ± 0.015"}
{"smiles": "CC1Cc2ccccc2N1NC(=O)c1ccc(Cl)c(S(N)(=O)=O)c1", "note": "(stereo not given) [Indapamide]", "growth": "0.208 ± 0.016"}
{"smiles": "CNCC(O)c1ccc(OC(=O)C(C)(C)C)c(OC(=O)C(C)(C)C)c1", "note": "(stereo not given) [Dipivefrin hydrochloride]", "growth": "0.188 ± 0.023"}
{"smiles": "C=C1/C(=C\\C=C2/CCC[C@]3(C)[C@@H]([C@H](C)/C=C/[C@@H](O)C4CC4)CC[C@@H]23)C[C@@H](O)C[C@@H]1O", "note": "[Calcipotriene]", "growth": "0.158 ± 0.078"}
{"smiles": "CC[C@H](C)C(=O)O[C@H]1C[C@H](O)C=C2C=C[C@H](C)[C@H](CC[C@@H](O)C[C@@H](O)CC(=O)O)[C@H]21", "note": "[Pravastatin]", "growth": "0.209 ± 0.0069"}
{"smiles": "NS(=O)(=O)c1cc(C(=O)O)c(NCc2ccco2)cc1Cl", "note": "[Furosemide]", "growth": "0.181 ± 0.0028"}
{"smiles": "CCOC(=O)[C@H](CCc1ccccc1)N[C@@H](C)C(=O)N1Cc2ccccc2C[C@H]1C(=O)O", "note": "[Quinapril HCl]", "growth": "0.155 ± 0.012"}
{"test_system": "E. coli TESEC Mtb DapB", "experiment": "growth (OD600 after 10 h); higher = more growth (less inhibition)", "conditions": "arabinose induction (level): Low; compound 0.1 mM; raw OD600 reference: median of DMSO wells 0.227, cell-free background 0.041", "protocol": "as §1"}
{"smiles": "O=C1c2c(O)ccc(O)c2C(=O)c2c(NCCNCCO)ccc(NCCNCCO)c21", "note": "[Mitoxantrone dihydrochloride]", "growth": "0.348 ± 0.0049"}
{"smiles": "C[C@]12C=CC(=O)C=C1CC[C@@H]1[C@@H]2[C@@H](O)C[C@@]2(C)[C@H]1CC[C@]2(O)C(=O)CO", "note": "[Prednisolone]", "growth": "0.254 ± 0.041"}
{"smiles": "Cc1cc(N)c2ccccc2[n+]1CCCCCCCCCC[n+]1c(C)cc(N)c2ccccc21", "note": "[Dequalinium dichloride]", "growth": "0.0586 ± 0.0011"}
{"smiles": "CCCCOC(=O)c1ccc(O)cc1", "note": "[Butylparaben]", "growth": "0.2066 ± 0.00083"}
{"smiles": "Nc1nc(/C(=C/CC(=O)O)C(=O)N[C@@H]2C(=O)N3C(C(=O)O)=CCS[C@H]23)cs1", "note": "[Ceftibuten]", "growth": "0.231 ± 0.034"}
{"smiles": "C#CCN[C@@H]1CCc2ccccc21", "note": "[Rasagiline]", "growth": "0.243 ± 0.025"}
{"smiles": "CC(=O)Oc1ccccc1C(=O)Nc1ncc([N+](=O)[O-])s1", "note": "[Nitazoxanide]", "growth": "0.0559 ± 0.0026"}
{"smiles": "CC(C)NC[C@@H](O)COc1cccc2ccccc12", "note": "[(R)-Propranolol hydrochloride]", "growth": "0.212 ± 0.027"}
{"smiles": "Nc1ccc(C(=O)O)c(O)c1", "note": "[4-aminosalicylic acid]", "growth": "0.263 ± 0.017"}
{"smiles": "Nc1ccc(S(=O)(=O)Nc2ccnn2-c2ccccc2)cc1", "note": "[Sulfaphenazole]", "growth": "0.174 ± 0.03"}
{"smiles": "N[C@@H](C(=O)N[C@@H]1C(=O)N2C(C(=O)O)=C(Cl)CS[C@H]12)c1ccccc1", "note": "[Cefaclor hydrate]", "growth": "0.247 ± 0.017"}
{"smiles": "CCN(CC)C(C)CN1c2ccccc2Sc2ccccc21", "note": "(stereo not given) [Ethopropazine hydrochloride]", "growth": "0.236 ± 0.015"}
{"smiles": "CC(C)NC[C@@H](O)COc1ccc(CC(N)=O)cc1", "note": "[(R)-(+)-Atenolol]", "growth": "0.25 ± 0.017"}
{"smiles": "C[N+]1(C)CCC(=C(c2ccccc2)c2ccccc2)CC1", "note": "[Diphemanil methylsulfate]", "growth": "0.25 ± 0.028"}
{"smiles": "CC1Cc2ccccc2N1NC(=O)c1ccc(Cl)c(S(N)(=O)=O)c1", "note": "(stereo not given) [Indapamide]", "growth": "0.216 ± 0.021"}
{"smiles": "CNCC(O)c1ccc(OC(=O)C(C)(C)C)c(OC(=O)C(C)(C)C)c1", "note": "(stereo not given) [Dipivefrin hydrochloride]", "growth": "0.167 ± 0.0099"}
{"smiles": "C=C1/C(=C\\C=C2/CCC[C@]3(C)[C@@H]([C@H](C)/C=C/[C@@H](O)C4CC4)CC[C@@H]23)C[C@@H](O)C[C@@H]1O", "note": "[Calcipotriene]", "growth": "0.0652 ± 0.0025"}
{"smiles": "CC[C@H](C)C(=O)O[C@H]1C[C@H](O)C=C2C=C[C@H](C)[C@H](CC[C@@H](O)C[C@@H](O)CC(=O)O)[C@H]21", "note": "[Pravastatin]", "growth": "0.225 ± 0.025"}
{"smiles": "NS(=O)(=O)c1cc(C(=O)O)c(NCc2ccco2)cc1Cl", "note": "[Furosemide]", "growth": "0.194 ± 0.0081"}
{"smiles": "CCOC(=O)[C@H](CCc1ccccc1)N[C@@H](C)C(=O)N1Cc2ccccc2C[C@H]1C(=O)O", "note": "[Quinapril HCl]", "growth": "0.165 ± 0.0056"}
